Compound activity deposited in PubChem BioAssay by National Center for Advancing Translational Sciences (NCATS).
NIH3T3 tox = cytotoxic compounds in NIH 3T3 cells. Potency, µM (highest dose often 96.7 µM), without a hit: at the highest dose activity change, negative = cytotoxicity, usual class: inhibitors. 4.3% of 94,000 active. NIH 3T3 viability, CellTiter-Glo ATP luminescence, 48-72 h. AID 1345082; active = well fitted curve in the direction sought with a large enough effect; inconclusive = small, poorly fitted or top-dose-only effect, or another doubt; inactive = no such curve, though single readings can be large; an effect the other way counts as inactive or inconclusive; also: % is scaled to controls: 0 for no effect and ±100 for the full control effect; nearly all actives have a fitted effect of over 55% in size
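Mouse fibroblast NIH 3T3 cells, 400 per well, received compound via pintool and were incubated for 48 or 72 hr prior to CellTiter-Glo ATP luminescence measurement.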
FLuc inh = blocks purified firefly luciferase enzyme activity; P08659; purified P. pyralis luciferase, luminescence, biochemical; Potency, µM (series often up to 115 µM), usual class: inhibitors; 2.5% of 76,000 active; active = well fitted curve in the direction sought with a large enough effect; inconclusive = small, poorly fitted or top-dose-only effect, or another doubt; inactive = no such curve, though single readings can be large; an effect the other way counts as inactive or inconclusive; also: % is scaled to controls: 0 for no effect and ±100 for the full control effect; nearly all actives have a fitted effect of over 65% in size
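Biochemical qHTS: compound (6-point titration) added to 10uM D-luciferin plus 10uM ATP in Tris acetate pH 7.5 buffer with Mg, Tween-20 and BSA, then purified enzyme at 10nM; light output imaged.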
NPR1 antag = antagonists of human natriuretic peptide receptor Npr1; P16066; HEK293 hNpr1 GloSensor cGMP, ANP-stimulated luminescence; Potency, µM (highest dose often 46.3 µM), without a hit: top-dose activity change, negative = inhibition, hits mostly inhibitors; 1.6% of 76,000 active; AID 1347048; also: % is scaled to controls: 0 for no effect and ±100 for the full control effect; nearly all actives have a fitted effect of over 60% in size
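HEK293 cells stably expressing human Npr1 and cGMP GloSensor pGS-40F, loaded 2 h with 2% GloSensor reagent, given compound 30 min at room temperature. Luminescence read before and 20 min after 0.1 nM hNppA.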
HEK293 tox = kills HEK 293 cells | HEK 293 viability, ATP luminescence (CellTiter-Glo), 48-72 h | Potency, µM (top dose mostly 115 µM), inactives show top-dose activity change, negative = cytotoxicity, most hits filed as inhibitors | 6.6% of 94,000 active | AID 1345083; active = well fitted curve in the direction sought with a large enough effect; inconclusive = small, poorly fitted or top-dose-only effect, or another doubt; inactive = no such curve, though single readings can be large; an effect the other way counts as inactive or inconclusive; also: % is scaled to controls: 0 for no effect and ±100 for the full control effect; nearly all actives have a fitted effect of over 60% in size
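HEK 293 cells seeded at 250 cells/well were exposed to compound for 48 or 72 hr at 37 degree Celsius. Viability taken as ATP content by CellTiter-Glo luminescence.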
Npr1 antag conf = confirmation of human Npr1 natriuretic peptide receptor antagonists | shares compounds with NPR1 antag | 76% of 1,400 active | Potency, µM (series often up to 57.6 µM), for the others: top-dose activity change, negative = inhibition, actives largely listed as inhibitors | HEK293 hNpr1 cGMP GloSensor luminescence, ANP-stimulated; also: nearly all actives have a fitted effect of over 70% in size
Npr2 selectivity = hNpr2 antagonism, selectivity versus Npr1 | shares compounds with NPR1 antag | HEK293 hNpr2 GloSensor cGMP luminescence, CNP-stimulated | Potency, µM (series often up to 57.6 µM), for inactives: top-dose activity change, negative = inhibition, actives largely listed as inhibitors | 67% of 1,400 active | AID 1347046; also: nearly all actives have a fitted effect of over 70% in size
Target sequence (P20594 whole entry, looked up): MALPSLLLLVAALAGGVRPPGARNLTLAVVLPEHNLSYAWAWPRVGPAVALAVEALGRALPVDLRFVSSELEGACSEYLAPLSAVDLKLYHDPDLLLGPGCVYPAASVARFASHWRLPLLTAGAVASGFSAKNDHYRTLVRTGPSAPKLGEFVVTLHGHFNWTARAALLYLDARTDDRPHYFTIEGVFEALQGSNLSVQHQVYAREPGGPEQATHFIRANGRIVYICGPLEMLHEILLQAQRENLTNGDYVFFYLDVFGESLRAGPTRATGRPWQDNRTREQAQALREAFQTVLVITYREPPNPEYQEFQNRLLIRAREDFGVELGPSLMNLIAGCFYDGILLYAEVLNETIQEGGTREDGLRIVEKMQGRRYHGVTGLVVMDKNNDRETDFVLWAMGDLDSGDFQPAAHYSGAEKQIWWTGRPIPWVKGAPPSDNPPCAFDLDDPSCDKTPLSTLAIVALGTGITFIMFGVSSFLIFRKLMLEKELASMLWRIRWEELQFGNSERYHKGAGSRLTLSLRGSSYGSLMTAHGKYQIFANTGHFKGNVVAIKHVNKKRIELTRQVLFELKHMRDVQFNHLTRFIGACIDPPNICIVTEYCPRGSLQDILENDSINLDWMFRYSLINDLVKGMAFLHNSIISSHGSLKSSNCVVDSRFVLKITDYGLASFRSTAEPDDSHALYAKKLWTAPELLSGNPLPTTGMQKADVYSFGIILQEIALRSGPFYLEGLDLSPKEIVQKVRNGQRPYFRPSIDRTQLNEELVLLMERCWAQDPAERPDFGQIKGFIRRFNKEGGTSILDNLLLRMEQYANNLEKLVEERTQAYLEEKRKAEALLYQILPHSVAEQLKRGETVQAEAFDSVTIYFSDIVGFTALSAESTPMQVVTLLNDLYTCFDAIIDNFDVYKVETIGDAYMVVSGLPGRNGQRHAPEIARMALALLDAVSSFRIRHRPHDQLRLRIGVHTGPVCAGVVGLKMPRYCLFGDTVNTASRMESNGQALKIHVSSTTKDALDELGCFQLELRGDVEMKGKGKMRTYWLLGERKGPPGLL
FLuc inh counter = inhibits firefly luciferase, false Npr1 antagonist flag; AID 1347047; shares compounds with NPR1 antag; purified FLuc enzyme, luminescence, Km substrate; 0.7% of 1,400 active; Potency, µM (doses to about 57.6 µM), for inactives: at the top dose activity change, negative = inhibition, hits mostly inhibitors; active = well fitted curve in the direction sought with a large enough effect; inconclusive = small, poorly fitted or top-dose-only effect, or another doubt; inactive = no such curve, though single readings can be large; an effect the other way counts as inactive or inconclusive; also: 0% is about no effect
GloSensor cGMP = control cell line activity, Npr1 antagonist counter-screen; shares compounds with NPR1 antag; HEK293 GloSensor cGMP, SNP-stimulated, luminescence; Potency, µM (doses to about 57.6 µM), without a hit: top-dose activity change, negative = inhibition, most hits filed as inhibitors; 69% of 1,400 active; AID 1347051; also: % is scaled to controls: 0 for no effect and ±100 for the full control effect; nearly all actives have a fitted effect of over 70% in size
* marks the source's active call; other numbers are inactive results; i = inactive; ? = inconclusive; · = not tested or not shown; [ ] = dose if it differs, or a comment. This is a sample that favours compounds with a hit; in the whole collection about 11% have one here. Unless noted, calls follow the shape of the full dose curve. Potency is read from the fitted curve at half-maximal effect.

SMILES	NIH3T3 tox	FLuc inh	NPR1 antag	HEK293 tox	Npr1 antag conf	Npr2 selectivity	FLuc inh counter	GloSensor cGMP
COc1ccccc1C(=O)NC1CCCN(Cc2ccc(-c3cncnc3)cc2)C1 (stereo unspecified)	-26%	·	·	?	·	·	·	·
CC(O)CN1CCC(=O)N(CC(C)(C)C)Cc2cc3c(cc21)OCO3 (stereo unspecified)	?	·	·	-20%	·	·	·	·
COc1ccc(CN2C=C(C(=O)OCc3nc(-c4cccc(OC)c4)no3)C(C)=NS2(=O)=O)cc1	?	i	?	-20%	?	-23%	-14%	?
O=C(Cc1c[nH]c2ncc(-c3ccoc3)cc12)N1CCOCC1	?	i	-12%[70.6 µM]	?	·	·	·	·
Cc1ccccc1C(=O)N1CCC(C(=O)N2CCC(N3CCOC3=O)CC2)CC1	-16%	·	·	-5%	·	·	·	·
COc1cccc(N2CCN(C(=O)c3cc4n(n3)CC(c3ccc(Cl)cc3)OC4)CC2)c1 (stereo unspecified)	?	i	16µM*	?	27µM*	?	-4%	?
CNC(=O)c1cc(C)nc2onc(C3CCCN(C(=O)Cc4ccccc4)C3)c12 (stereo unspecified)	-33%	·	·	-21%	·	·	·	·
Cn1nc(C(=O)NCC(=O)N2CCCCCNC(=O)CC2c2ccccc2)c2ccccc21 (stereo unspecified)	i	i	3%	i	·	·	·	·
Cc1ccc(C2Cn3nnc(C(=O)N4CCN(C(=O)Cc5cccc(F)c5)CC4)c3CO2)cc1 (stereo unspecified)	3%	i	11µM*	?	22µM*	22µM*	1%	22µM*
Cc1cc(=O)n(CC(=O)Nc2ccc(Br)cc2F)c(N2CCc3ccccc3C2)n1	?	i	?	?	-29%	?	0%	-16%
CC(C)C[C@@H]1N[C@H](C(=O)N2CCOCC2)Cc2cn(Cc3nccn3C)c3cccc1c23	-30%[174 µM]	i	4%[70.6 µM]	-19%[172 µM]	·	·	·	·
CCc1noc(CC2CCOC3(CCN(S(=O)(=O)c4c(C)cc(C)cc4C)CC3)C2)n1 (stereo unspecified)	?	i	?	?	·	·	·	·
CC(C)CCN1C(=O)CC[C@]2(C(=O)N3CCN(C(C)C)CC3)CCCC[C@@H]12	-19%	i	-7%	-23%	·	·	·	·
Fc1ccc(CN2CCOC[C@H]2c2ncc(-c3ccc(F)cc3)[nH]2)cc1	?	i	?	?	?	?	0%[86.2 µM]	?
Cc1ccccc1S(=O)(=O)N1CCCC(CCC(=O)Nc2cccc(Cl)c2)C1 (stereo unspecified)	?	i	11µM*	22µM*	24µM*	27µM*	2%	27µM*
CCc1noc(-c2nc(-c3ccccc3OC)no2)n1	-6%	i	-2%	?	·	·	·	·
N#Cc1ccc([S+](=O)([O-])N2CCC3(CC2)OCCN(CC2CC2)C3=O)cc1	?	i	18µM*	-22%[172 µM]	31µM*	?	5%[86.2 µM]	28µM*
COc1ccc(CC(=O)N2CCC(Cc3nc(-c4ccc(F)cc4)no3)CC2)cc1OC	?	i	7.1µM*	?	3.1µM*	9.7µM*	1%	6.1µM*
Cc1cccc(CC(=O)N2CC(C(=O)NC3CCCCC3)C3(CCOCC3)C2)c1 (stereo unspecified)	i	i	-11%	-2%	·	·	·	·
O=C(NCc1ccccc1)c1csc(N2CCN(c3ccc(Cl)cc3)CC2)n1	-12%	i	11µM*	?	22µM*	22µM*	0%	22µM*
O=C(CCC1CCN(C(=O)c2cc(C3CC3)[nH]n2)CC1)N1CCC(Cc2ccccc2)CC1	?	i	13µM*	?	24µM*	22µM*	-18%	19µM*
CCN1C(=O)CN(C(=O)c2ccsc2)CC12CCOCC2	-2%	·	·	4%	·	·	·	·
CC(=O)N1CCN(c2nc3c(s2)CC(C(=O)Nc2cccc(C(C)(C)C)c2)CC3)CC1 (stereo unspecified)	?	i	18µM*	?	12µM*	15µM*	27%	11µM*
CC(=O)Nc1cccc(-c2n[nH]c3c2CC(=O)N(CC2CC2)C3)c1	?	i	-9%[70.6 µM]	?	·	·	·	·
CCN(CC)C(=O)C[C@@H]1CCNC[C@@H]1Cc1cc(-c2ccccn2)on1	-25%[174 µM]	i	-4%[70.6 µM]	1%[172 µM]	·	·	·	·
SMILES	NIH3T3 tox	FLuc inh	NPR1 antag	HEK293 tox	Npr1 antag conf	Npr2 selectivity	FLuc inh counter	GloSensor cGMP
CCOC(=O)[C@H]1[C@@H](O)C(=O)NC12CCN(C(=O)c1csc(-c3cccs3)n1)CC2	?	·	·	-31%	·	·	·	·
O=C(Cc1ccccc1)Nc1cc(-c2ccccn2)nn1-c1ccccc1	-18%	·	·	?	·	·	·	·
CN(C)C(=O)c1ccc(CC2CCN(C(=O)CC3CCCCC3)CC2)cc1	?	i	11µM*	35µM*	15µM*	19µM*	3%	15µM*
O=C(COc1ccc(Cl)cc1)N1CCC(Cc2nc(-c3ccccc3)no2)CC1	?	i	14µM*	40µM*	12µM*	14µM*	-2%	12µM*
CCCNC(=O)c1ccc2c(c1)CC(=O)N2Cc1cccc(F)c1	?	?	-2%	-25%	·	·	·	·
O=C(NCCc1cnc[nH]1)c1cc(-c2ccccc2F)cc2c1OCCN2Cc1cccnc1	?	i	-15%	?	·	·	·	·
Cc1ccccc1-c1noc(-c2nc(-c3ccncc3)no2)n1	3%	i	-1%	-6%	·	·	·	·
CCCc1ccc(S(=O)(=O)NC2CCN(c3ccc(=O)n(CC4CC4)n3)CC2)cc1	?	i	10µM*	?	12µM*	15µM*	-1%	14µM*
Cc1ccc(C(=O)N2CCN(C(=O)c3nnn4c3COC(c3ccc(F)cc3)C4)CC2)cc1C (stereo unspecified)	?	i	11µM*	45µM*	27µM*	22µM*	0%	24µM*
COc1ccccc1-c1cccc(C(=O)N2CCN([S+](=O)([O-])c3c(C)noc3C)CC2)c1	-26%	·	·	?	·	·	·	·
O=C(Nc1ccccn1)[C@@H]1C[C@@H](c2ccc(F)cc2)N([S+](=O)([O-])c2ccccc2)C1	?	i	1%[70.6 µM]	?	·	·	·	·
O=C(Nc1ccc(Oc2ccccc2)cc1)O[C@@H]1CO[C@H]2[C@@H]1OC[C@@H]2NC(=S)Nc1ccccc1	?	i	11µM*	?	9.7µM*	12µM*	-8%	6.9µM*
